Our source for the binding signal values is PMC7862700, “An all-to-all approach to the identification of sequence-specific readers for epigenetic DNA modifications on cytosine”.

Experiment in all cases: DAPPL (digital affinity profiling via proximity ligation, sequencing); 10 mM Tris-HCl pH 7.5, 50 mM NaCl, 1 mM DTT, 4% glycerol, room temperature, 30 min; GST-TFs on glutathione beads, 16-mer random dsDNA library, 0.1% formaldehyde crosslink after washing; high values mean tight binding
For one experiment, the target named is T1, FEV (Homo sapiens, UniProt Q99581 1-238).
T1 sequence: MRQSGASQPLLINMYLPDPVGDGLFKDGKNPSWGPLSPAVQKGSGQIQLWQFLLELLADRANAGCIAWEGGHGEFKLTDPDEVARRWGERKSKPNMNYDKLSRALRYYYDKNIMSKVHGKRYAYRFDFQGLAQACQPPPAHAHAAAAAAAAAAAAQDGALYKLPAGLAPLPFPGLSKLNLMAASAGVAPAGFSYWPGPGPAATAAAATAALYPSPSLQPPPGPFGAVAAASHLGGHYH
Particulars: protein: recombinant; tags: N-terminal GST; dsDNA, one strand shown. The method, boiled down:
(§1)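 In yeast, human transcription factors were expressed with a GST fusion, then pulled down on glutathione beads and given DNA barcodes. Pooled with a tag-only sample, they were exposed to 200 nmole of a 16-mer random double-stranded DNA library (Tris/NaCl/DTT/glycerol buffer, room temperature, 30 min), washed, crosslinked with 0.1% formaldehyde, proximity-ligated using BsaI/T4 ligase for 1 h at 37 °C, PCR-amplified and read on an Illumina NextSeq500. Each hexamer's frequency of reads for a factor, divided by the matching frequency for the tag-only sample, gives the binding signal.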

The next experiment deals with ETV5 (Homo sapiens, UniProt P41161 1-510). Particulars: protein: recombinant; tags: N-terminal GST; dsDNA, one strand shown. The method, boiled down:
as §1

The next experiment deals with HSF1 (Homo sapiens, UniProt Q00613 1-529). Particulars: protein: recombinant; tags: N-terminal GST; chain copies: 3; dsDNA, one strand shown. The method, boiled down: as §1
Chain of HSF1 (Q00613 whole entry): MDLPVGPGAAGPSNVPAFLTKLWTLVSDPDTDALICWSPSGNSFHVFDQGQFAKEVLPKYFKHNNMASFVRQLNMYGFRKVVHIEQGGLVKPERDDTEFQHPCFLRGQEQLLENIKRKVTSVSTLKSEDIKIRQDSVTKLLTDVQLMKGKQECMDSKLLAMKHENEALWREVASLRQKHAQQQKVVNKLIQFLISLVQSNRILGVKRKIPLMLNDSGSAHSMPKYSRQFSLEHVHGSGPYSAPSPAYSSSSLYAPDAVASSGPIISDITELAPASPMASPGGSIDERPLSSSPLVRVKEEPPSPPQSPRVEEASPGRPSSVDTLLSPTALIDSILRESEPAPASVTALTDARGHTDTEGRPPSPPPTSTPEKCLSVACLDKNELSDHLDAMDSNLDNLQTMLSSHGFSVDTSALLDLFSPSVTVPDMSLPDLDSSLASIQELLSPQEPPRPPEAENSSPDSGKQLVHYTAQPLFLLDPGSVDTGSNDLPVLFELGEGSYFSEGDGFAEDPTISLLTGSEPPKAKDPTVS
In a further experiment the target is T2, SPIC (Homo sapiens, UniProt Q8N5J4 1-248).
T2 sequence: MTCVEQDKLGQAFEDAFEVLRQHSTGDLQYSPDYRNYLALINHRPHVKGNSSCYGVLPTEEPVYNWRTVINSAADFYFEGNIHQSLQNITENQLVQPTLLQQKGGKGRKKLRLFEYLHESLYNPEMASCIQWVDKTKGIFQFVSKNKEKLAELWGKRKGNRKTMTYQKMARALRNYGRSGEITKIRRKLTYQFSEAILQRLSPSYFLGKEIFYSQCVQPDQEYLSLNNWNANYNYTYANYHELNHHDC
The conditions noted are these: protein: recombinant; tags: N-terminal GST; dsDNA, one strand shown. The method, boiled down: as §1

The target in the next experiment is ELF4 (Homo sapiens, UniProt Q99607 1-663). Particulars: protein: recombinant; tags: N-terminal GST; dsDNA, one strand shown. The method, boiled down: as §1
Chain of ELF4 (Q99607 whole entry): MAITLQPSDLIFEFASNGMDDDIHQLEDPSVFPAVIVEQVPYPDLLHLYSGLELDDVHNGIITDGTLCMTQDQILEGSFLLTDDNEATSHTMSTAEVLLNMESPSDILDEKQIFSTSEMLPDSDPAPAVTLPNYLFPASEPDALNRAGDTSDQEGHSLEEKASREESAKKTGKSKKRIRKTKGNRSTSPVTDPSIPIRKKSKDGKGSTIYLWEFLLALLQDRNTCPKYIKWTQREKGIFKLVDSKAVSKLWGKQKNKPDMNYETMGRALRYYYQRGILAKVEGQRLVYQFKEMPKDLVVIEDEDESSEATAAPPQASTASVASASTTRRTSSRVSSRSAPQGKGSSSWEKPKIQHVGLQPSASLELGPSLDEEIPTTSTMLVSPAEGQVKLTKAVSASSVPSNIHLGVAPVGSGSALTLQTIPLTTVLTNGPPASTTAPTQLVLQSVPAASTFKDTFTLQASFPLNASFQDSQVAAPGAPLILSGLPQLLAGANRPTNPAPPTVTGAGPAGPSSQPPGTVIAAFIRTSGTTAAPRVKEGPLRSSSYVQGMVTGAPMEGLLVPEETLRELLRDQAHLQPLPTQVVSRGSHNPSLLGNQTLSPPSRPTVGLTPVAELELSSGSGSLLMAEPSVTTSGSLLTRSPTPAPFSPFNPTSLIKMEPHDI
Another experiment has as its target T3, ELK4 (Homo sapiens, UniProt P28324-2 1-405).
T3 sequence: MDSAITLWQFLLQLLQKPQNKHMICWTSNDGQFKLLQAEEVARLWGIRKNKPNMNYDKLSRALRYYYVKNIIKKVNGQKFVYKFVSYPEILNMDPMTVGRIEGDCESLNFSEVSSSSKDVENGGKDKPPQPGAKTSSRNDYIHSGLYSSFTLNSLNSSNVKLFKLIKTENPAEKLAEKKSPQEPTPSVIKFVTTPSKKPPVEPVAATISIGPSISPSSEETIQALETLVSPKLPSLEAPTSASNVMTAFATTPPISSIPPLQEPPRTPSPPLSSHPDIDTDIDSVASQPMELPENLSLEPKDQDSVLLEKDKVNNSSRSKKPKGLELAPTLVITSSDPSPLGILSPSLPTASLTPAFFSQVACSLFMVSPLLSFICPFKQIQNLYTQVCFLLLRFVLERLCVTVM
The conditions noted are these: protein: recombinant; tags: N-terminal GST; dsDNA, one strand shown. The method, boiled down:
as §1

Another experiment deals with T4, ETV2 (Homo sapiens, UniProt O00321 1-342).
T4 sequence: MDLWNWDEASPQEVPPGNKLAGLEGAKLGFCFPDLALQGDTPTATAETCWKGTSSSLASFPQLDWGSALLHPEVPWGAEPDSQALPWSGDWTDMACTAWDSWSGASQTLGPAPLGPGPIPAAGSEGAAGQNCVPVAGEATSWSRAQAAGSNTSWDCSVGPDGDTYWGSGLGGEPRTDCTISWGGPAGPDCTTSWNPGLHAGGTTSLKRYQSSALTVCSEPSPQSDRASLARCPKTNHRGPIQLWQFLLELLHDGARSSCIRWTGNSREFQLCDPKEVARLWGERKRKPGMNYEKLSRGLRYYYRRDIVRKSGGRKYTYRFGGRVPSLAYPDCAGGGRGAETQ
The conditions noted are these: protein: recombinant; tags: N-terminal GST; dsDNA, one strand shown. The method, boiled down:
as §1

The next experiment addresses T5, ELF3 (Homo sapiens, UniProt P78545 1-371).
T5 sequence: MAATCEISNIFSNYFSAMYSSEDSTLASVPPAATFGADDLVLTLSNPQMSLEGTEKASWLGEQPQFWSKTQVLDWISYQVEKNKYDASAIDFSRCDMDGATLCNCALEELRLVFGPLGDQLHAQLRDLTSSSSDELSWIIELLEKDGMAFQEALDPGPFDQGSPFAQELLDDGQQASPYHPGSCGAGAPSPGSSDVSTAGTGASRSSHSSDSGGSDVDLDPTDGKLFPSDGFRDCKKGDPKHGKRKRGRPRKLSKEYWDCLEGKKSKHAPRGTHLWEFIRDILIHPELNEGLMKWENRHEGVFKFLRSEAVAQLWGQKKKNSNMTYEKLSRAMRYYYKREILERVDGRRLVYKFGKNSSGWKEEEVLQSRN
The conditions noted are these: protein: recombinant; tags: N-terminal GST; dsDNA, one strand shown. The method, boiled down:
as §1

The next experiment addresses CRX (Homo sapiens, UniProt O43186 1-299). Particulars: protein: recombinant; tags: N-terminal GST; dsDNA, one strand shown. The method, boiled down: as §1
In a further experiment the target is ETV1 (Homo sapiens, UniProt P50549 1-477). Particulars: protein: recombinant; tags: N-terminal GST; dsDNA, one strand shown. The method in brief: as §1
Chain of ETV1 (P50549 whole entry): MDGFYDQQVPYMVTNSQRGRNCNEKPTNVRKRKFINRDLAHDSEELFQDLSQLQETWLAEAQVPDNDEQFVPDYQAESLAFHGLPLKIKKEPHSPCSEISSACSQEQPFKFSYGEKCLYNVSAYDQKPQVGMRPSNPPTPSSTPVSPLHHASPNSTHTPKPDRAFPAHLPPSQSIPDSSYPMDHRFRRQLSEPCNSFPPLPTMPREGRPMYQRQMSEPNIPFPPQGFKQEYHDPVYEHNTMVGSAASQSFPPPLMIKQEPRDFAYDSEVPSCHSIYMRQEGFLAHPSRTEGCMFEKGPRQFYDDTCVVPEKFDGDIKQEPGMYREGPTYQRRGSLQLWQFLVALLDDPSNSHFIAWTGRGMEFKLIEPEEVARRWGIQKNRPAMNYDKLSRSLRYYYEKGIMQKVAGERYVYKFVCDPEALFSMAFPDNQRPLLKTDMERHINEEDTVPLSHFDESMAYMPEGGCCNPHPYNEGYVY
A further experiment concerns the target T6, ERF (Homo sapiens, UniProt P50548 1-548).
T6 sequence: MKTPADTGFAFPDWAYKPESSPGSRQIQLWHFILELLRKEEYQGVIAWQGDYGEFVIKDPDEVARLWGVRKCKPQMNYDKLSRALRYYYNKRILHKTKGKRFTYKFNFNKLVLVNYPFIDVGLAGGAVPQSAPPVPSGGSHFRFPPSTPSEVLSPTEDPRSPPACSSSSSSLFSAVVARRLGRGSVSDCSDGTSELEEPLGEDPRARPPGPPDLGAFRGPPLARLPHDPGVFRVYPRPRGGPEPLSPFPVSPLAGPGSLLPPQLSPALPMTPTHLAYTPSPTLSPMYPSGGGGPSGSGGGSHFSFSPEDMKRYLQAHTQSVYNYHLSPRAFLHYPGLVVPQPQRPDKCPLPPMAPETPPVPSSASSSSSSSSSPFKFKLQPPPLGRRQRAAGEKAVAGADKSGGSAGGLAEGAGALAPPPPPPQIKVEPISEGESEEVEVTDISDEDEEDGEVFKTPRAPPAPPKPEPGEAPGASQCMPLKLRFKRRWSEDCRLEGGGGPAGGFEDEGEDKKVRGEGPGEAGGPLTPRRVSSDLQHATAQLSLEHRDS
The conditions noted are these: protein: recombinant; tags: N-terminal GST; dsDNA, one strand shown. The method, boiled down: as §1

The target in the next experiment is T7, ETV3L (Homo sapiens, UniProt Q6ZN32 1-361).
T7 sequence: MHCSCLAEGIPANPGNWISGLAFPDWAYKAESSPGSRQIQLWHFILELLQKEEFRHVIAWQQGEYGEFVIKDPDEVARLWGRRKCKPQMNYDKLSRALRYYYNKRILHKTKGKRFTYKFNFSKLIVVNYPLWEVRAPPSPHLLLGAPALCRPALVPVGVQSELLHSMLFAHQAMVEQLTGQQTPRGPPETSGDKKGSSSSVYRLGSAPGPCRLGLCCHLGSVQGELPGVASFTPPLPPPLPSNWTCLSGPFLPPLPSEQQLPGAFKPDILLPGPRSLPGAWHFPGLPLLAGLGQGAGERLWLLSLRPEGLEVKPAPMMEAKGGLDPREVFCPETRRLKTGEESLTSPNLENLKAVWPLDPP
Particulars: protein: recombinant; tags: N-terminal GST; dsDNA, one strand shown. The method in brief:
as §1

The next experiment has as its target T8, ETS2 (Homo sapiens, UniProt P15036 1-469).
T8 sequence: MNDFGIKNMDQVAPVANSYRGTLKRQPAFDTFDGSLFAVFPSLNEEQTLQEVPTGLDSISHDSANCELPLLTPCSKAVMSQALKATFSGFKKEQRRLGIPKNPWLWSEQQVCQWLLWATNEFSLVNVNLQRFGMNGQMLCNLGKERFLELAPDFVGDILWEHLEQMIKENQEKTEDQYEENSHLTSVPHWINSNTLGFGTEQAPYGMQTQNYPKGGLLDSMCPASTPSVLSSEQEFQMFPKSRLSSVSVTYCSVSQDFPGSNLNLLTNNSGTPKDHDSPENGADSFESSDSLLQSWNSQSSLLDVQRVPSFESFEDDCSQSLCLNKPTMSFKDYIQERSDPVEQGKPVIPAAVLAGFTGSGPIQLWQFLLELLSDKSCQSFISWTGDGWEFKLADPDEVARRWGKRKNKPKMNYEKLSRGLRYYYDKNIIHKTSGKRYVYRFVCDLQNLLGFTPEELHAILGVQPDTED
The conditions noted are these: protein: recombinant; tags: N-terminal GST; dsDNA, one strand shown. The method in brief:
as §1

The target in the next experiment is T9, SPDEF (Homo sapiens, UniProt O95238 1-335).
T9 sequence: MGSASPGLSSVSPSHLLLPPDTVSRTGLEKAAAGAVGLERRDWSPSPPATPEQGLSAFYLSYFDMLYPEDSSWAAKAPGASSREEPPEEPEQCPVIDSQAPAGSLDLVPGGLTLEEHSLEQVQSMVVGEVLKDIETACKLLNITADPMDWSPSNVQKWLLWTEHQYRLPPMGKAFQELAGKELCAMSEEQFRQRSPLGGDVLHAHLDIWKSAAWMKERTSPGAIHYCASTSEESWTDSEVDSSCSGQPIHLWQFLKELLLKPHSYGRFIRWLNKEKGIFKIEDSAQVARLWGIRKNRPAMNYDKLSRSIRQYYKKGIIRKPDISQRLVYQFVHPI
The conditions noted are these: protein: recombinant; tags: N-terminal GST; dsDNA, one strand shown. The method, boiled down:
as §1

Another experiment deals with T10, ETV7 (Homo sapiens, UniProt Q9Y603 1-341).
T10 sequence: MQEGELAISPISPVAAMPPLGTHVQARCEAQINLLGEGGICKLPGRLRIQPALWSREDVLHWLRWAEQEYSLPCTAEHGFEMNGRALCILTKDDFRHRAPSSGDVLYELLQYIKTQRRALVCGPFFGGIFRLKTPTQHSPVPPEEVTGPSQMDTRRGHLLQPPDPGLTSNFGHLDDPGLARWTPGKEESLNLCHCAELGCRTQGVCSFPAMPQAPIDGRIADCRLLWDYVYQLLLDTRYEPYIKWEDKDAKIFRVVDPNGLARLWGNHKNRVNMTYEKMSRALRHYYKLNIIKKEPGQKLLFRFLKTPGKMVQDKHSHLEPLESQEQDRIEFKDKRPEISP
The conditions noted are these: protein: recombinant; tags: N-terminal GST; dsDNA, one strand shown. The method, boiled down:
as §1

Another experiment addresses T11, ELF5 (Homo sapiens, UniProt Q9UKW6-2 1-255).
T11 sequence: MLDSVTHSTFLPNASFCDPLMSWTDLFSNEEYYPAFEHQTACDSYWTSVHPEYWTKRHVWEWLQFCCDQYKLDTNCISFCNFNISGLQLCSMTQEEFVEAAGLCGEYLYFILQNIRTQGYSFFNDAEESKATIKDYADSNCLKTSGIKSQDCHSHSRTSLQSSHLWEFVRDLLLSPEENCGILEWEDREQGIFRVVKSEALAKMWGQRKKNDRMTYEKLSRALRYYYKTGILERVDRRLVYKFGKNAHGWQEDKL
Particulars: protein: recombinant; tags: N-terminal GST; dsDNA, one strand shown. The method, boiled down:
as §1

Another experiment addresses T12, ETV3 (Homo sapiens, UniProt P41162-2 1-143).
T12 sequence: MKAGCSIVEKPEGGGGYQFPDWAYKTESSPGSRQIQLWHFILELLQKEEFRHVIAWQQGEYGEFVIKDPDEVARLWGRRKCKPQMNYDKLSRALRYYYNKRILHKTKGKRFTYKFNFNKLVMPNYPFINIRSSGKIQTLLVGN
The conditions noted are these: protein: recombinant; tags: N-terminal GST; dsDNA, one strand shown. The method, boiled down: as §1

A further experiment has as its target ETV6 (Homo sapiens, UniProt P41212 1-452). Particulars: protein: recombinant; tags: N-terminal GST; dsDNA, one strand shown. The method, boiled down: as §1

Chain of ETV5 (P41161 whole entry): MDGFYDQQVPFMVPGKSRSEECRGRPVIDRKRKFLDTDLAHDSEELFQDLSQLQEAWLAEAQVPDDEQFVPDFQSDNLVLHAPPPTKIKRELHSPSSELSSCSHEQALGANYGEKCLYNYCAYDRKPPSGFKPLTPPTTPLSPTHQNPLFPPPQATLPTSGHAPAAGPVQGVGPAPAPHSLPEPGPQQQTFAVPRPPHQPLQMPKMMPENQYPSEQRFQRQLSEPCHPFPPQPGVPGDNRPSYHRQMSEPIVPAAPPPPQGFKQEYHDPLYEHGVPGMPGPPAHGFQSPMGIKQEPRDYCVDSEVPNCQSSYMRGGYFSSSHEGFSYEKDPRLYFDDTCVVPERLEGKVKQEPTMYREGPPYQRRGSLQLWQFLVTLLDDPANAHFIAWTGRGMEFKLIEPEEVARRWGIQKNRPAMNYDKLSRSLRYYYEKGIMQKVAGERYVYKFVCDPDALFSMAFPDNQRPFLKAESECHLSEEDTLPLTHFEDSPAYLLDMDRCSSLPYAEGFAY
Chain of ETV6 (P41212 whole entry): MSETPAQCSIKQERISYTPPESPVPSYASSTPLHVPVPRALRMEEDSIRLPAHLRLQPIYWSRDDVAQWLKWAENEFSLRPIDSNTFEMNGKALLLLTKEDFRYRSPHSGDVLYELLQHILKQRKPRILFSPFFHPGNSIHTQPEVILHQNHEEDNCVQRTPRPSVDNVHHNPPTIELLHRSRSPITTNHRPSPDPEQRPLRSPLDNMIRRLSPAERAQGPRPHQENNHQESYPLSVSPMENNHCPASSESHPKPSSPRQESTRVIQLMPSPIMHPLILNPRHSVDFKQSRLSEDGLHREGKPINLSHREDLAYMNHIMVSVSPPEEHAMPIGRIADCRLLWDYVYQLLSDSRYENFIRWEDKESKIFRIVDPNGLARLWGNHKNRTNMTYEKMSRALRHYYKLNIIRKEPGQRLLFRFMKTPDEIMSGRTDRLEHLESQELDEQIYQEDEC
Chain of CRX (O43186 whole entry): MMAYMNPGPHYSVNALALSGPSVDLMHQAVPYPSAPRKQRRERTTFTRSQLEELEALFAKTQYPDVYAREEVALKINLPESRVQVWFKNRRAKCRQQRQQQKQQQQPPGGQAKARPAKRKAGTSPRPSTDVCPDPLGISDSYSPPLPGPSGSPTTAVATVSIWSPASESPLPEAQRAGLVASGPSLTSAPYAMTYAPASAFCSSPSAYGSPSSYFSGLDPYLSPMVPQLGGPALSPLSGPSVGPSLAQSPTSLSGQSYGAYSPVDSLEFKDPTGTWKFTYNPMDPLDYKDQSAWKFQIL

Consider GCTACT, for which the binding signal with FEV was 1.43 fold enrichment (6-mer frequency, TF over GST control); in the experiment with ETV5, 1.39 fold enrichment (6-mer frequency, TF over GST control); in the experiment with HSF1, 1.07 fold enrichment (6-mer frequency, TF over GST control); in the experiment with SPIC it was 1.3 fold enrichment (6-mer frequency, TF over GST control); in the experiment with ELF4 it was 1.28 fold enrichment (6-mer frequency, TF over GST control); with ELK4, 1.38 fold enrichment (6-mer frequency, TF over GST control). The binding signal with ETV2 was 1.17 fold enrichment (6-mer frequency, TF over GST control); with ELF3, 1.47 fold enrichment (6-mer frequency, TF over GST control); in the experiment with CRX it was 1.09 fold enrichment (6-mer frequency, TF over GST control); with ETV1, 1.32 fold enrichment (6-mer frequency, TF over GST control); with ERF, 1.52 fold enrichment (6-mer frequency, TF over GST control); with ETV3L it was 1.2 fold enrichment (6-mer frequency, TF over GST control). Also, the binding signal with ETS2 is 1.39 fold enrichment (6-mer frequency, TF over GST control); with SPDEF it was 1.27 fold enrichment (6-mer frequency, TF over GST control); with ETV7, 1.33 fold enrichment (6-mer frequency, TF over GST control); with ELF5, 1.2 fold enrichment (6-mer frequency, TF over GST control); in the experiment with ETV3 it was 1.19 fold enrichment (6-mer frequency, TF over GST control); with ETV6, 1.38 fold enrichment (6-mer frequency, TF over GST control).
